# Anthrax LF inh2: Bacillus anthracis LF protease inhibitors, primary screen, biochemical, multiplex microsphere, MLPCN library | 360,000 compounds, 0.12% hits | AID 588501, 2011 | multiplex microsphere protease cleavage assay | Lethal factor (Bacillus anthracis), P15917 | inhibition, % at 10 µM
# BoNT F protease: BoNT/F light chain protease inhibitors, primary screen, biochemical, flow cytometry, MLPCN library | Botulinum neurotoxin type F light chain protease (Clostridium botulinum) | Multiplex microsphere protease cleavage assay | inhibition, % at 10 µM | 360,000 compounds, 0.22% hits | AID 588497, 2011; in the data active = inhibition above about 35%, passing the limit was not always enough; inconclusive = no clear call, values can overlap the other calls
# Bead autofluor: flagged as autofluorescent in microsphere protease counterscreen | compound autofluorescence counterscreen, microsphere flow cytometry; hits give high values | fluorescence intensity (test concentration not listed) | 360,000 compounds, 3.1% hits; in the data active = fluorescence intensity above about 16000; inconclusive = no clear call, values can overlap the other calls
# MazEF act: activators of E. coli MazEF toxin-antitoxin RNase, primary screen, biochemical, fluorescence, uHTS; Endoribonuclease toxin MazF (Escherichia coli (strain K12)), P0AE70; FAM/BHQ RNA-DNA oligo cleavage fluorescence, 5 h; activation, % at 20 µM; 350,000 compounds, 0.32% hits; in the data active = activation above about 50%
# Target sequence (P0AE70 whole entry, looked up): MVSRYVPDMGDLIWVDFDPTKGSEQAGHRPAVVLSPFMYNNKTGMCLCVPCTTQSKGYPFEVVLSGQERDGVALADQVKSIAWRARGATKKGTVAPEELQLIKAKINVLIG
# BoNT-A LC inh2: BoNT/A light chain protease inhibitors, primary screen, biochemical, flow cytometry, MLPCN library; inhibition, % at 10 µM; Botulinum neurotoxin type A light chain protease (Clostridium botulinum A str. ATCC 3502); AID 588499, 2011; multiplex microsphere protease substrate cleavage; 360,000 compounds, 0.17% hits
# Numbers stand for hits; - = inactive; ? = inconclusive; . = no result shown. The list is not random: actives were taken first. Their share in the collection is about 3.6%. Rule as the data show it, unless noted: active = inhibition above about 30%; inconclusive = no clear call, values can overlap the other calls; inactive = below that.
SMILES,Anthrax LF inh2,BoNT F protease,Bead autofluor,MazEF act,BoNT-A LC inh2
COc1ccc(Oc2ccc3c(C(F)(F)F)cc(C(F)(F)F)nc3n2)cc1,-,-,22263,-,?
N#CC1=C(SCC(N)=O)NC2=C(C(=O)c3ccccc32)C1c1ccc(Cl)cc1 (centres undefined),-,-,-,-,-
CS(=O)(=O)Nc1ccc(C(=O)NCCC2=CCCCC2)cc1,-,-,24230,-,?
COC(=O)c1ccc(NC(=O)Cn2nc(-c3ccncc3)nc2SCC(=O)Nc2nccs2)cc1,-,-,-,56,-
CC(NC(=O)c1cccc(S(=O)(=O)N2CCN(C)CC2)c1)c1ccc(Cl)cc1Cl (centres undefined),-,-,-,-,-
CCOC(=O)N1CCN(C(=O)c2ccccc2NC(=O)c2ccccc2Cl)CC1,-,-,-,-,-
Cc1cccc(-n2c(-c3csc(C)c3)n[nH]c2=S)c1,-,-,16396,-,?
c1ccc(N2CCN(c3ccccc3)C2c2cccs2)cc1,-,-,22528,-,-
COc1ccc(N(CC(=O)Nc2ccc(Cc3ccncc3)cc2)S(=O)(=O)c2ccccc2)cc1,-,-,-,-,-
Cc1cc(S(=O)(=O)Nc2ccc(C(=O)NCCN3CCOCC3)cc2)ccc1F,-,-,-,-,-
CC1C/C(=N/NC(=O)c2cccc(F)c2)c2ccc(O)cc2C1 (centres undefined),-,-,20922,-,-
CS(=O)(=O)c1nc2c(cc1C#N)CCCC2,-,-,-,-,-
CCCCn1c(SCC(=O)Nc2cc(C)on2)nc2ccccc2c1=O,-,-,23871,-,-
Cc1cc(C(=O)Nc2ccccc2)c2ccccc2n1,-,-,-,-,-
COc1ccc(Nc2nc3cc(C)ccc3cc2C#N)cc1,-,-,-,-,-
Cc1c(Cl)cccc1Nc1nc(N)nc(CSCCO)n1,-,-,-,-,-
O=C1/C(=C/c2cccc([N+](=O)[O-])c2)N2CCC1CC2,-,-,-,-,-
Cc1cccc(OCCSc2nnc(-c3ccoc3C)n2C)c1,-,-,20328,-,?
OCCN(Cc1ccccc1)Cc1cccc(C(F)(F)F)c1,-,-,23013,-,-
CN(C)S(=O)(=O)c1cccc(-c2cn3ccccc3n2)c1,-,-,-,-,-
Cc1cc(C)c(C(=O)c2ccc(C(=O)N(C(C)C)C(C)C)cc2)c(C)c1,-,-,22394,-,-
Cc1ccc(-c2nnn(CC(=O)N(CC3CCCO3)C(C(=O)NC(C)(C)C)c3ccc(F)cc3)n2)o1 (centres undefined),-,-,22682,-,?
CCOC(=O)c1c(C)[nH]c(C(=O)C(C)Cl)c1C (centres undefined),-,-,-,-,-
Cc1ccc(Cn2c(CN(C)Cc3ccccc3)nc3c2c(=O)n(C)c(=O)n3C)cc1,-,-,-,-,-
Cc1cccc(N=C2CCCC2C(=O)Nc2cccc(C)c2C)c1C (centres undefined),-,-,-,-,-
SMILES,Anthrax LF inh2,BoNT F protease,Bead autofluor,MazEF act,BoNT-A LC inh2
Cc1ccc(-c2csc3ncnc(SCC(=O)c4ccc5c(c4)OCCO5)c23)cc1,-,-,19619,-,?
CS(=O)(=O)c1ccc(Cl)c(NC(=O)CSc2nnc(C3CC3)n2C2CC2)c1,-,-,-,-,-
CC(C)NC(=S)NNC(=O)C12CC3CC(CC(C3)C1)C2,-,-,24739,-,?
CCOC(=O)c1ccccc1NC(=O)COC(=O)Cc1ccccc1F,-,-,-,-,-
COc1ccc(C2SCC(=O)Nc3c2c(=O)[nH]n3C2CCCCCC2)cc1OC (centres undefined),-,-,18575,-,?
O=C(Nc1ccc(-n2nncc2-c2ccco2)cc1)c1cc2ccccc2oc1=O,-,-,20140,-,-
Clc1ccc(Cc2ccc(Cl)nn2)c(Cl)c1,-,-,23303,-,-
Cc1ccc2[nH]c(=O)c3cc(C(=O)NCCC(C)C)sc3c2c1,-,41,-,-,-
Cc1occc1-c1nnc(SCC(=O)N2CCCC(C)C2)o1 (centres undefined),-,-,-,-,-
COc1ccc(C)cc1NC(=O)c1ccc2c(O)c(S(=O)(=O)c3ccccc3)c(=O)[nH]c2c1,-,-,-,-,-
NC(=S)Nc1cccc(O)c1,-,-,-,-,-
COc1cc(C(=O)Nc2nc(OC)c(-c3ccccc3)c(OC)n2)cc(OC)c1OC,-,-,-,-,-
O=S(=O)(c1ccc2oc3ccccc3c2c1)N1CCOCC1,-,-,16805,-,-
COc1ccc(Nc2ccccc2)c(C)c1,-,-,22653,-,-
O=C(CCC1CCCCC1)NNC(=O)NC12CC3CC(CC(C3)C1)C2,-,-,23967,-,?
O=C1c2ccccc2C(Nc2ccc(S(=O)(=O)N3CCCCCC3)cc2)N1c1ccccn1 (centres undefined),-,-,-,93.8,-
O=C(O)c1cccc(Nc2nc(-c3ccc([N+](=O)[O-])cc3)nc3ccccc23)c1,-,-,-,-,-
COc1ccc([C@@]2(C(C)C)ON(c3ccccc3C(F)(F)F)C2=O)cc1,-,-,-,-,-
C[C@H]1CCC[C@@H](O)CCC/C=C/c2cc(O)cc(O)c2C(=O)O1,-,-,20416,-,-
NC(=O)CSc1nnc(Cn2c(=O)sc3ccccc32)n1-c1cccc(Cl)c1,-,-,16396,-,-
O=C(Nc1ccc(Cl)c(Cl)c1)c1csc(-c2ccccc2)n1,-,-,16273,-,-
CCn1c(=O)c(C(=O)Nc2ccccc2C)c(O)c2ccccc21,-,-,22484,-,?
COc1cc(OC)c(C2C(C(=O)Nc3ccccc3)=C(C)Nc3ncnn32)cc1OC (centres undefined),-,-,16373,-,-
c1ccc(-n2ncc3c(NCc4ccccn4)ncnc32)cc1,-,-,24065,-,-
CN(C)CCN1CCN(C2CN(Cc3cn(Cc4ccc(Cl)cc4)nn3)S(=O)(=O)C2)CC1 (centres undefined),-,-,-,.,-
CCCCc1ccc(NC(=O)CSc2nc(=O)n3cc(C)ccc3n2)cc1,-,-,-,-,-
Cc1nn(Cc2ccc(C(=O)Nc3ccccc3C(F)(F)F)o2)c(C)c1Br,-,-,23948,-,-
O=C(NCC1OCCc2ccccc21)c1ccc(NC(=O)c2ccc(Cl)cc2)cc1 (centres undefined),-,-,-,-,-
CC(C#N)(NC(=O)CN1CCN(S(=O)(=O)c2cccc(F)c2)CC1)C1CC1 (centres undefined),-,-,-,-,-
COc1ccccc1NS(=O)(=O)c1cccc(NC(=O)NCCCl)c1,-,-,-,-,-

# Screening results from PubChem.
